For part of these data: Entries with a potency or affinity are not part of this list. Activity calls are given as the source filed them.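 How the source made its calls, unless noted: active means fluorescence ratio normalized to control raised more than 50% in primary screen plus both repeat runs; inactive means the rest.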
Key:
[1] = system: TRPC4 beta (transient receptor potential cation channel C4), mouse; assay: TRPC4 cation channel opening, retest – cell-based, Fluo4 calcium, HEK293 TRPC4beta/mu-opioid, duplicates, 10 µM, confirmation (AID 2426); conditions: Fluo4 calcium fluorescence, at 10 µM; hits give high values;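 on activation: percent rise of integrated ratio over buffer wells lacking compound which define 0%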
[2] = system: transient receptor potential cation channel C4 beta (TRPC4), mouse; assay: TRPC4 cation channel opening, second retest – cell-based, second round, Fluo4, HEK293 TRPC4beta/mu-opioid, 1 µM, confirmation (AID 2461;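 active means primary screen active and over 50% activation in each of two duplicate runs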;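 on activation: 0% = wells without test compound as baseline of integrated fluorescence ratio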); conditions: Fluo4 calcium fluorescence, at 1 µM; hits give high values
[3] = system: TRPC4 (transient receptor potential cation channel C4 beta), mouse; assay: potentiation of DAMGO EC20 TRPC4 response – cell-based, second round, Fluo-4, HEK293 TRPC4beta/mu-opioid, 1 µM, confirmation (AID 2554;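 active means primary screen hit whose fluorescence ratio, in both repeats, exceeds the weak agonist control mean by 3 SD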); conditions: DAMGO EC20, Fluo-4 calcium flux, at 1 µM; hits give high values
[4] = system: TRPC4 beta (transient receptor potential cation channel C4), mouse; assay: potentiation of DAMGO EC20 TRPC4 response – cell-based, Fluo-4, HEK293 TRPC4beta/mu-opioid, confirmation (AID 2555;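 active means primary screen hit whose calcium fluorescence ratio, in both repeats, exceeds the weak agonist control mean by 3 SD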); conditions: DAMGO EC20, Fluo-4 calcium flux, at 10 µM; hits give high values
[5] = biological target: Short transient receptor potential channel 4 (Mus musculus) (UniProt Q9QUQ5); assay: blockers of DAMGO-evoked TRPC4 calcium flux – cell-based, Fluo4, HEK293 TRPC4beta/mu-opioid, confirmation (AID 2636;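 active means calcium signal cut by more than 3 SD below the full-agonist control yet still positive, in both repeats and the earlier primary screen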); conditions: at 10 µM; hits give high values
Short transient receptor potential channel 4 (Mus musculus), sequence (Q9QUQ5 whole entry, looked up): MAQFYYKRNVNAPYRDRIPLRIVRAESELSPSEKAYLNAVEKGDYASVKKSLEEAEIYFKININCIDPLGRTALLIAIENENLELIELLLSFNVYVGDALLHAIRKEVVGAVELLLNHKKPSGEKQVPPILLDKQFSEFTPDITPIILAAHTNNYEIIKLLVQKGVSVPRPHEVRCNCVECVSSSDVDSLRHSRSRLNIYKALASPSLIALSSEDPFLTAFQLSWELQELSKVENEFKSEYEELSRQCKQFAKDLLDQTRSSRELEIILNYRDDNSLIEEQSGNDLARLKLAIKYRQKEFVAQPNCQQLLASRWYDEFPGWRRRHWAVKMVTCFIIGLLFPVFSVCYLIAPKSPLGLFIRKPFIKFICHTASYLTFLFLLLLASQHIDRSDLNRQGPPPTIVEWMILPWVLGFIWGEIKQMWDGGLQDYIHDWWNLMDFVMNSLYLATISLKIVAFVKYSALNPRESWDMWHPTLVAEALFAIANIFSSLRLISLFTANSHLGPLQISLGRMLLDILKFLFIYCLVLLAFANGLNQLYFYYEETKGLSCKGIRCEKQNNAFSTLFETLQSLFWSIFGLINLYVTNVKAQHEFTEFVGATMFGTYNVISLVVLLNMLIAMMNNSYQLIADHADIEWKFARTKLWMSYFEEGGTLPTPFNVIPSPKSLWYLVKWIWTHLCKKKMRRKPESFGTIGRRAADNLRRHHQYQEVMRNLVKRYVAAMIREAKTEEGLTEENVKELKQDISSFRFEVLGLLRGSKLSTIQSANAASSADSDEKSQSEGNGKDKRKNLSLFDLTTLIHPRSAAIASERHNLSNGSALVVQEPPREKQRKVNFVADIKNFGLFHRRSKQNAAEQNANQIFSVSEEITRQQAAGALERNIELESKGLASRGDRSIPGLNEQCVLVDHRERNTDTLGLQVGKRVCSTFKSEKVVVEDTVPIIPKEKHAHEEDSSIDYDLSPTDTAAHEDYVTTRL

[6] = biological target: Short transient receptor potential channel 4 (Mus musculus) (UniProt Q9QUQ5); assay: blockers of DAMGO-evoked TRPC4 calcium flux – cell-based, second round, Fluo4, HEK293 TRPC4beta/mu-opioid, 1 µM, confirmation (AID 2637;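 active means calcium signal ratio cut to more than 3 SD under the fully stimulated control mean yet still positive, in both repeats and the primary screen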); conditions: at 1 µM; hits give high values
[7] = biological target: Short transient receptor potential channel 4 (Mus musculus) (UniProt Q9QUQ5); assay: potentiation of DAMGO-evoked TRPC4 calcium signal – cell-based, HEK293 TRPC4/mu-opioid, Fluo-4 calcium, EC20 DAMGO, dose response (AID 434941;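 active means earlier screen potentiator hit that boosts the TRPC4 ion channel at some dose, with a dose response; inactive means no potentiation, no dose response, or not a prior hit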;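 further: calcium entry triggered by an EC20 dose of DAMGO at the co-expressed mu-opioid receptor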)
[8] = biological target: Short transient receptor potential channel 4 (Mus musculus) (UniProt Q9QUQ5); assay: block of DAMGO-driven TRPC4 calcium entry – cell-based, HEK293 TRPC4/mu-opioid, Fluo-4 calcium, dose response (AID 434942;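 active means primary screen inhibitor hit that blocks the TRPC4 channel at some tested dose, yielding a dose curve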)
[9] = biological target: Short transient receptor potential channel 6 (Mus musculus) (UniProt Q61143); assay: TRPC6 blockade by TRPC4 inhibitor hits – cell-based, HEK293, membrane potential dye, duplicate, selectivity assay for TRPC4 inhibitor project, confirmation (AID 434948;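 active means active in primary screen and both duplicates, each dropping signal beyond three positive-control SD with fluorescence still positive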); conditions: HEK293 TRPC6, membrane potential dye fluorescence, at 10 µM, stimulated with maximal-effect acetylcholine; hits give high values
Short transient receptor potential channel 6 (Mus musculus), sequence (Q61143 whole entry, looked up): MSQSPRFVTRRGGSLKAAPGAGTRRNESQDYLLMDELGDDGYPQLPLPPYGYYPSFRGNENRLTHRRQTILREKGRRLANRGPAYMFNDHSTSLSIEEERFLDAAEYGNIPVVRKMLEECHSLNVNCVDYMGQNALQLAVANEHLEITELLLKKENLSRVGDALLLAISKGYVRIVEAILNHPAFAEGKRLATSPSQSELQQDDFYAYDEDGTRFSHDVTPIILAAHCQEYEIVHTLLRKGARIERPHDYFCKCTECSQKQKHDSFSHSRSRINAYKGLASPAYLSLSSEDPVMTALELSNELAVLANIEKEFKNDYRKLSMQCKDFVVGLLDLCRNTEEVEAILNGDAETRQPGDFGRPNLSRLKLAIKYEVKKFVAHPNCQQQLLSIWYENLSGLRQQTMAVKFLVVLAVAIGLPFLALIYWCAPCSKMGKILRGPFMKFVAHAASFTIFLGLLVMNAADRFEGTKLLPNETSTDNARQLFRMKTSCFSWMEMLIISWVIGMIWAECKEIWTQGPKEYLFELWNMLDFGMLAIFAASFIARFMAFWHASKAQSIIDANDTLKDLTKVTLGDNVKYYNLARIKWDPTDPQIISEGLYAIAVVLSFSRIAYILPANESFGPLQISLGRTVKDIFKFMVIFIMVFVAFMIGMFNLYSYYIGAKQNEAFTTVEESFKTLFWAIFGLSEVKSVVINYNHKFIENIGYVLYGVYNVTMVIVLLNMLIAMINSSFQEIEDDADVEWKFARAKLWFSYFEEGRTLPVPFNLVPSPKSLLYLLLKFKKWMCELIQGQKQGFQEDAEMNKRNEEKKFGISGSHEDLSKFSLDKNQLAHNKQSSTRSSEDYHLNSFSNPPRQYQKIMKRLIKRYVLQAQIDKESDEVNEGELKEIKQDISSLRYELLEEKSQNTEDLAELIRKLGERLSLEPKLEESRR

[10] = biological target: Short transient receptor potential channel 6 (Mus musculus) (UniProt Q61143); assay: TRPC6 opening by TRPC4 activator hits – cell-based, HEK293, membrane potential dye, duplicate, selectivity assay for TRPC4 activator project, confirmation (AID 434950;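 active means membrane potential signal rise above negative control mean plus 3 SD in both duplicates, also active in the earlier TRPC4 screen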;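 on activation: 0% = buffer only wells and 100% = acetylcholine maximal-effect wells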); conditions: HEK293 TRPC6, membrane potential fluorescence, at 10 µM; activation: hits give high values; outcome: activation
[11] = biological target: Short transient receptor potential channel 6 (Mus musculus) (UniProt Q61143); assay: positive modulators of mouse TRPC6 channel – HEK293 cells, membrane potential dye, duplicate, selectivity assay for TRPC4 potentiator project, confirmation (AID 434952;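 active means compound raising the membrane signal above positive-control mean plus 3 SD in both repeats, and a primary screen hit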); conditions: HEK293 TRPC6, membrane potential dye fluorescence, at 10 µM, maximal acetylcholine added after compound; hits give high values
[12] = biological target: Short transient receptor potential channel 4 (Mus musculus) (UniProt Q9QUQ5); assay: calcium flux activators in TRPC4/5HT1a cells, counter-screen for TRPC4 activator project, cell-based, second counter screen, HEK293 TRPC4/5HT1a, Fluo-4 (AID 434977;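 active means calcium signal rise above buffer-control mean plus 5 SD in both duplicates, and also a hit in the primary screen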;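 on activation: plate controls were assay buffer for no effect and maximal serotonin response for full effect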); conditions: Fluo-4 calcium flux, at 10 µM; hits give high values
[13] = serotonin-gated TRPC4 signal block – cell-based, second counter screen, HEK293 TRPC4/5HT1a, Fluo-4, counter-screen for TRPC4 inhibitor project, confirmation (AID 434978;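 active means primary screen active whose calcium signal fell more than 3 SD beyond the full-serotonin control mean in both duplicate plates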;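 further: serotonin given first at submaximal then at maximal dose after compound preincubation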); conditions: Fluo-4 calcium flux, at 10 µM, serotonin added to trigger calcium flux; hits give high values
[14] = system: TRPC4 (mouse), co-expressed with 5HT1a in HEK293; assay: enhancement of serotonin-evoked TRPC4 response – cell-based, second counter screen, HEK293 TRPC4/5HT1a, Fluo-4, counter-screen for TRPC4 potentiator project, confirmation (AID 434979;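 active means signal rise over 3 SD above mean of control wells given weak agonist, in both repeats and first screen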); conditions: Fluo-4 calcium flux, at 10 µM, serotonin added at its EC20 dose; hits give high values
[15] = nonspecific calcium rise without TRPC4 – cell-based, HEK293 mu-opioid receptor line, counter-screen for TRPC4 activator project, confirmation (AID 449723;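 active means hit in primary screen, with calcium signal over 5 SD above buffer well mean in both duplicates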;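 further: counter screen cells carry the mu-opioid receptor alone and lack TRPC4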); conditions: HEK293 mu-opioid cells, Fluo-4 calcium fluorescence, at 10 µM; hits give high values
[16] = nonspecific potentiation of DAMGO calcium response – cell-based, HEK293 mu-opioid receptor line, counter-screen for TRPC4 allosteric potentiator project, confirmation (AID 449724;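 active means calcium signal rise more than 3 SD above the low-dose agonist control mean, in both duplicate plates and the primary screen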); conditions: HEK293 mu-opioid receptor cells, Fluo-4 calcium flux, at 10 µM, compound added before EC20 DAMGO stimulus; hits give high values

COc1ccc(CNCc2cn(-c3cccc(F)c3)nc2-c2ccc(C)o2)cc1
inactive: outcome [2] | outcome [3] | outcome [4] | outcome [5] | outcome [6] | outcome [7] | outcome [8] | outcome [9] | outcome [10] | outcome [11] | outcome [12] | outcome [13] | outcome [14] | outcome [16]
active: activation [1] 156% | activation [15] 12.4%

Cc1sc2ncnc(NCC(c3ccccc3)N(C)C)c2c1C (stereo not given)
active: activation [1] 245% | activation [2] 120% | activation [12] 49%
inactive: outcome [3] | outcome [4] | outcome [5] | outcome [6] | outcome [7] | outcome [8] | outcome [9] | outcome [10] | outcome [11] | outcome [13] | outcome [14] | outcome [15] | outcome [16]

COc1ccc(C(CNC(=O)c2ccccc2SC)N(C)C)cc1 (stereo not given)
inactive: outcome [2] | outcome [3] | outcome [4] | outcome [5] | outcome [6] | outcome [7] | outcome [8] | outcome [9] | outcome [11] | outcome [12] | outcome [13] | outcome [14] | outcome [15] | outcome [16]
active: activation [1] 99% | activation [10] 56%

CCn1cc(CNCc2cn(-c3ccccc3C)nc2-c2ccc(OC)c(F)c2)cn1
inactive: outcome [3] | outcome [4] | outcome [5] | outcome [6] | outcome [7] | outcome [8] | outcome [9] | outcome [10] | outcome [11] | outcome [12] | outcome [13] | outcome [14] | outcome [15] | outcome [16]
active: activation [1] 163% | activation [2] 74%

Cc1cccc(C(=O)NC(=S)NNC(=O)Cc2ccccc2)c1
active: activation [1] 238% | activation [10] 32.5% | activation [12] 133% | activation [15] 44.1%
inactive: outcome [2] | outcome [3] | outcome [4] | outcome [5] | outcome [6] | outcome [7] | outcome [8] | outcome [9] | outcome [11] | outcome [13] | outcome [14] | outcome [16]

COc1ccc(C(=O)C2CCCN(Cc3ccc(Sc4nncn4C)o3)C2)cc1F (stereo not given)
active: activation [1] 164% | activation [2] 87% | activation [10] 36% | activation [12] 9.87%
inactive: outcome [3] | outcome [4] | outcome [5] | outcome [6] | outcome [7] | outcome [8] | outcome [9] | outcome [11] | outcome [13] | outcome [14] | outcome [15] | outcome [16]

Cc1cc(CSC(=N)N)c(CSC(=N)N)cc1C
active: activation [1] 178% | activation [2] 67% | activation [12] 46%
inactive: outcome [3] | outcome [4] | outcome [5] | outcome [6] | outcome [7] | outcome [8] | outcome [9] | outcome [10] | outcome [11] | outcome [13] | outcome [14] | outcome [15] | outcome [16]

OCC1(CCc2ccccc2)CCN(Cc2cccn2-c2cccnc2)CC1
inactive: outcome [2] | outcome [3] | outcome [4] | outcome [5] | outcome [6] | outcome [7] | outcome [8] | outcome [9] | outcome [11] | outcome [12] | outcome [13] | outcome [14] | outcome [15] | outcome [16]
active: activation [1] 56% | activation [10] 55%

O=C(NCCc1ccccn1)c1ccc(COc2ccccc2)o1
active: activation [10] 35% | activation [12] 58.4%
inactive: outcome [1] | outcome [2] | outcome [3] | outcome [4] | outcome [5] | outcome [6] | outcome [7] | outcome [8] | outcome [9] | outcome [11] | outcome [13] | outcome [14] | outcome [15] | outcome [16]

CN(CCOc1ccc(Br)cc1)CC(O)c1ccccc1 (stereo not given)
active: activation [1] 71% | activation [10] 41.5% | activation [12] 12.6%
inactive: outcome [2] | outcome [3] | outcome [4] | outcome [5] | outcome [6] | outcome [7] | outcome [8] | outcome [9] | outcome [11] | outcome [13] | outcome [14] | outcome [15] | outcome [16]

CCN1CCN(c2ccc(S(=O)(=O)N3CCCCC3)cc2NC(=O)c2cccc(Cl)c2)CC1
inactive: outcome [2] | outcome [5] | outcome [6] | outcome [7] | outcome [8] | outcome [9] | outcome [10] | outcome [11] | outcome [13] | outcome [15] | outcome [16]
active: activation [1] 63% | potentiation [3] 9% | potentiation [4] 7% | activation [12] 17.8% | potentiation [14] 14.7%

COC(=O)NCC(c1ccc2c(c1)OCO2)N1CCN(c2ccc(OC)cc2)CC1 (stereo not given)
inactive: outcome [2] | outcome [3] | outcome [4] | outcome [5] | outcome [6] | outcome [7] | outcome [8] | outcome [9] | outcome [10] | outcome [11] | outcome [12] | outcome [13] | outcome [14] | outcome [15] | outcome [16]
active: activation [1] 85%

CCCCC(=O)NC(=S)NNC(=O)c1ccc(Cl)cc1Cl
inactive: outcome [2] | outcome [3] | outcome [4] | outcome [5] | outcome [6] | outcome [7] | outcome [8] | outcome [9] | outcome [11] | outcome [13] | outcome [14] | outcome [16]
active: activation [1] 196% | activation [10] 31.5% | activation [12] 76.5% | activation [15] 43.7%

Cc1csc2c(N3CCN(C(=O)Nc4ccc(OC(F)(F)F)cc4)CC3)ncnc12
inactive: outcome [2] | outcome [3] | outcome [4] | outcome [5] | outcome [6] | outcome [7] | outcome [8] | outcome [9] | outcome [10] | outcome [11] | outcome [13] | outcome [14] | outcome [15] | outcome [16]
active: activation [1] 75% | activation [12] 43.3%

COc1ccc2nc(SCCN(C)C)[nH]c2c1
active: activation [1] 108% | activation [2] 87% | activation [12] 35.7%
inactive: outcome [3] | outcome [4] | outcome [5] | outcome [6] | outcome [7] | outcome [8] | outcome [9] | outcome [10] | outcome [11] | outcome [13] | outcome [14] | outcome [15] | outcome [16]

— PubChem BioAssay
